Hit rate of the full screen: of about 100,000 compounds, about 4,200 (4.2%) were called active. The sample as a whole holds a higher share of actives than the screen did. Values without a mark were called inactive.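 The calls were made as follows: active = single-dose well whose peak fluorescence ratio is a statistical outlier from its plate by either plate-standardised score or position-corrected B-score; inactive = the rest.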
What follows are compounds tested against Voltage-dependent T-type calcium channel subunit alpha-1H (Homo sapiens) (UniProt O95180) (assay: Cav3.2 calcium influx blockers – cell-based, Fluo-4 calcium fluorescence, FDSS, MLSMR library, primary screen (AID 449739)). Conditions: Cav3.2-expressing cells, at 10 µM, hits give low values.
Sequence of Voltage-dependent T-type calcium channel subunit alpha-1H (Homo sapiens) (O95180 whole entry, looked up): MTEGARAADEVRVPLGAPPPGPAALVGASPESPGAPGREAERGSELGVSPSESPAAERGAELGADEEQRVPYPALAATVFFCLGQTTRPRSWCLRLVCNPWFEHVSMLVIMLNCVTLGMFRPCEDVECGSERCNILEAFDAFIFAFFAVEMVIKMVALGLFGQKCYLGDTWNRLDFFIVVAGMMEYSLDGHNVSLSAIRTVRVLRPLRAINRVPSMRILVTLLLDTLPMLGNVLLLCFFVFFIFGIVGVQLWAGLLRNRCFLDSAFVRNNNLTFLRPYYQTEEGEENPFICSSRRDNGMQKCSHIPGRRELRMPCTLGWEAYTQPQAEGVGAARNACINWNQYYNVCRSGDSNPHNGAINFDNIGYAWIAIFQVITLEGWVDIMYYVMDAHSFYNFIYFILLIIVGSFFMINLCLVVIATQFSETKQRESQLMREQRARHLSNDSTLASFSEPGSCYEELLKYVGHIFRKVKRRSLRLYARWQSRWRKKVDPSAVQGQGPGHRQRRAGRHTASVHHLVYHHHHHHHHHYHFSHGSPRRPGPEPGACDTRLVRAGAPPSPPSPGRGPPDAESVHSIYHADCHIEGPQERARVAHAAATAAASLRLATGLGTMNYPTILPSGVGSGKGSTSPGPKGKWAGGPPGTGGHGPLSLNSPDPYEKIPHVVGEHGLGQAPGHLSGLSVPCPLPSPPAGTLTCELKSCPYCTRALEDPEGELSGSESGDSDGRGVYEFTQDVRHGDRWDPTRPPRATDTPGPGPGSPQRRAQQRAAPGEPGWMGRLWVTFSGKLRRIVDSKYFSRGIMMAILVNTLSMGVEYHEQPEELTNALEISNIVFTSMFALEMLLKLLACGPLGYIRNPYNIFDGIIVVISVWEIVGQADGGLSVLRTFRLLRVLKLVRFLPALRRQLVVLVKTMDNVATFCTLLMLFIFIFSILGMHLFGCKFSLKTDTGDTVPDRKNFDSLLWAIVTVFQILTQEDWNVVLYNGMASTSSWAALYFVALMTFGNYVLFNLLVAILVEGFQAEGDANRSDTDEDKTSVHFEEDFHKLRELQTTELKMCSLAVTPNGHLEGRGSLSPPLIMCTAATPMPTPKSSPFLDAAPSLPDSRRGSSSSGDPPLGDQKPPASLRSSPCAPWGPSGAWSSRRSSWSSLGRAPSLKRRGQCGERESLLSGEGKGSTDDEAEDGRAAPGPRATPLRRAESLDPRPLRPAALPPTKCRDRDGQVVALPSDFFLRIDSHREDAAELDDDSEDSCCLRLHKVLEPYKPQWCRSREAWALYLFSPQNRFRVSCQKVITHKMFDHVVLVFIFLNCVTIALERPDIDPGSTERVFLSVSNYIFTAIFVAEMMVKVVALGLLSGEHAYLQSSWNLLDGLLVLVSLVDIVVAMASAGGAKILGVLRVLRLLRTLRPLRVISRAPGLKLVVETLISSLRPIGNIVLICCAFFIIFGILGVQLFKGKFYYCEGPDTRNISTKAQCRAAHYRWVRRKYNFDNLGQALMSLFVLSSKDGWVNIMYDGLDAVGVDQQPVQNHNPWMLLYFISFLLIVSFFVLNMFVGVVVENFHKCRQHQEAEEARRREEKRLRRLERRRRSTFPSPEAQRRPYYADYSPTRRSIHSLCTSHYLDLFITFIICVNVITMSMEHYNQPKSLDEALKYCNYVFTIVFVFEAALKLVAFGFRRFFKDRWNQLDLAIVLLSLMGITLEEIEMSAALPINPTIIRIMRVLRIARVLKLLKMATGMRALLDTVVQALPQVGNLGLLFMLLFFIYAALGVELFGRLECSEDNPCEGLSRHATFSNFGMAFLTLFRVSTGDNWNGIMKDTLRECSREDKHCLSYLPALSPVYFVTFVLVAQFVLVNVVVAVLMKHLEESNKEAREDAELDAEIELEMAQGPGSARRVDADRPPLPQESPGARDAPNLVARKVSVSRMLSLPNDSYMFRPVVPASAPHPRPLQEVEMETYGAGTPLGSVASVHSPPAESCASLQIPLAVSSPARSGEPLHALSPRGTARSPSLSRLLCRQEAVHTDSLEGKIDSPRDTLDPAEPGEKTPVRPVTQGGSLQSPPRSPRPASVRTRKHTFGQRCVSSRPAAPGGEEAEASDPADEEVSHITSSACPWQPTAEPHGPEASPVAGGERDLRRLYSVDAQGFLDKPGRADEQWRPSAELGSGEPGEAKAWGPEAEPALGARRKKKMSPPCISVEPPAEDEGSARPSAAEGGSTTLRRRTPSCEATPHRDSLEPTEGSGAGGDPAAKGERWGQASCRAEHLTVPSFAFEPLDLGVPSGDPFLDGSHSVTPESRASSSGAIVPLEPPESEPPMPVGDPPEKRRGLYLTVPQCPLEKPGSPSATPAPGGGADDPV
`N=c1ccn(CC(=O)NC(N)=O)c2ccccc12` was tested, and the B-score was 1.07. For `CC(=O)c1cnc(SCCN2C(=O)c3ccccc3C2=O)nc1C`, the B-score was -0.173. Compound `CCOC(=O)Nc1ccccc1N1C(=O)c2ccccc2C1=O` has a B-score of 0.477. With `CCOC(=O)c1cc2n(c1N)-c1ccccc1C2=O` the B-score was -9.74 (active). Work on `CCOC(=O)c1cc2n(c1C)-c1ccccc1C2=O` yielded a B-score of -0.985. Compound `COc1ccc(C(=O)NN(C)c2nc(-c3ccccc3)cc(C)c2S(C)(=O)=O)cc1` has a B-score of 1.17. For `CSc1nc(N(C)NC(=O)c2cccc(C)c2)c2ccccc2n1`, the B-score was -7.16 (active). Work on `CN(NC(=O)c1ccccc1)c1nc2ccccc2nc1C(F)(F)F` yielded a B-score of -0.171. In the case of `O=C(/C=C/c1ccccc1)N/C(=C/c1ccccc1)C(=O)Nc1ccccc1O`, the B-score is reported as -8.64 (active). `CCc1ccccc1NC(=O)/C(=C/c1ccccc1)c1ccccc1` showed a B-score of -4.21. With `O=C(/C=C/c1ccccc1)c1ccccc1O` the B-score was 0.49. Compound `COC(=O)c1c(-c2ccsc2)oc2ccc(-c3cc(OC)c(OC)c(OC)c3)cc12` has a B-score of -0.846. With `CCO[C@@H]1OC(C(=O)N2CCOCC2)=C[C@H](C)[C@H]1CCCO` the B-score was 0.155. For `Cc1ccc(NC(=O)N2CCSc3ccccc32)cc1`, the B-score was -0.746. `Cc1ccc(CN(N=Nc2nonc2N)c2nonc2N)c(C)c1` was tested, and the B-score was -6.83 (active). Work on `c1ccc(COc2ccccc2CNCc2cccnc2)cc1` yielded a B-score of -0.314. In the case of `CC1(C)CC(=O)C(C=NCCN2CCN(C(=S)Nc3cccc(Cl)c3)CC2)=C(O)C1`, the B-score is reported as -0.563. `Cc1ccc(C)c(CSc2nc(-c3ccco3)nc3c2c(=O)n(C)c(=O)n3C)c1` was tested, and the B-score was -0.668. `COc1ccc(CNC(=O)C2CC(c3ccc(C(F)(F)F)cc3)=NO2)cc1` (stereo not drawn) showed a B-score of -2.34. For `O=C(C1=C[C@H](c2coc3ccccc3c2=O)C[C@H](OCc2ccc(CO)cc2)O1)N1CCN(Cc2ccccc2)CC1`, the B-score was -1.94. In the case of `O=C1NC[C@@H](Cc2ccc(O)cc2)N(CCc2cccc(F)c2)C1=O`, the B-score is reported as -1.22. `CCN1C(=O)N[C@@H](c2ccccc2)C(C(=O)OC)=C1C` was tested, and the B-score was -0.116. `COC(=O)C1=C(C)N(C)C(C)=C(C(=O)OC)C1c1cccc(Br)c1` was tested, and the B-score was -4.38 (active). Work on `COCCN1C(=O)N[C@@H](c2ccccc2)C(C(=O)OC)=C1C` yielded a B-score of 0.0333. With `CCc1ccc(/C=N/NC(=O)c2ccc(OC3CCCC3)cc2)s1` the B-score was -0.109. For `CCOC(=O)C1=C(CN2CCc3ccccc32)NC(=O)NC1c1cc(C)ccc1C` (stereo not drawn), the B-score was 0.647. For `CCOC(=O)C1=C(CN2CCc3ccccc32)NC(=O)NC1c1cccc([N+](=O)[O-])c1` (stereo not drawn), the B-score was -1.81. For `CCOC(=O)C1=C(CN2CCc3ccccc32)NC(=O)NC1c1ccc(Cl)cc1` (stereo not drawn), the B-score was -5.78 (active).

Reference: PubChem BioAssay AID449739 (Vanderbilt High Throughput Screening Facility, 2010)
